A selection: hits, their analogues and other compounds. The true share with any hit is near 2.8%.
KDM5B inh: Primary screen for KDM5B Histone Demethylases FDH-coupled qHTS | KDM5B demethylase, FDH-coupled NADH fluorescence (FDH is formaldehyde dehydrogenase) | AID 1347165, 2019 | 220,000 compounds, 2.6% hits | Lysine-specific demethylase 5B (Homo sapiens), Q9UGL1 | Potency, µM (doses to about 57.7 µM), hits mostly inhibitors; further: potency means the concentration at half of the fitted maximal effect; 0% is about no effect; nearly all actives have a fitted effect of over 70% in size
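KDM5BΔAP (200 nM final) in 50 mM HEPES pH 7.5, 0.01% Tween-20 was preincubated 10 min at RT with compound over a concentration range. Substrate mix (H3K4me3 12.5 µM, α-KG 25 µM, Fe²⁺, ascorbate, NAD⁺, FDH) was added, and NADH fluorescence change over 30 min gave dose-response curves.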
IP6K1 inh: Primary qHTS assay for small molecule inhibitors of Inositol hexaphosphate kinase 1 (IP6K1); Inositol hexakisphosphate kinase 1 (Homo sapiens), Q92551; IP6K1 kinase, ADP-Glo luminescence, 2 h; hits give low values; activity change, % (series mostly up to about 58 µM); 140,000 compounds, 0.81% hits; in the data active means activity change below about -25%; further: on the % scale 0 is the no-effect control and ±100 the full control effect
Target sequence (Q92551 whole entry, looked up): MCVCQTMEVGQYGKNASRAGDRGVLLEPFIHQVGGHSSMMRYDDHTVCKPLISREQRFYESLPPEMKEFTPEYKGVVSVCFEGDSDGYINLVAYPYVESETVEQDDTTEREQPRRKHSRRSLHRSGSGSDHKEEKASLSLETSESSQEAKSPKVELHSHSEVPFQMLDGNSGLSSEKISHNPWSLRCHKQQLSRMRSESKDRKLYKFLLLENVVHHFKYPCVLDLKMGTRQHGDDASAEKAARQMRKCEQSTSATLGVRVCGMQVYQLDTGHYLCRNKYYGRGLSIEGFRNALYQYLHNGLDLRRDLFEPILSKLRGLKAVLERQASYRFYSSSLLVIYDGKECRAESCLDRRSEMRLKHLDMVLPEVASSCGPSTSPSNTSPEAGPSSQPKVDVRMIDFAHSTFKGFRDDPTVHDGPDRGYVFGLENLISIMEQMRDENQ
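ADP-Glo luminescence measures ADP made by human IP6K1 during a 2 h RT reaction with ATP/IP6 (mix at 1.3 mM/130 uM); top library doses 57.5 and 19.1 uM final.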
SNCA viab count: GF-AFC viability counterscreen for inhibitors of alpha-synuclein gene (SNCA) expression; AID 1671193, 2021; Potency, µM (doses to about 57.1 µM), for inactives: at the top dose activity change, negative = cytotoxicity, actives largely listed as cytotoxic; 150,000 compounds, 0.12% hits; HEK-293-SNCA-luc viability, GF-AFC fluorescence, 24 h;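 further: potency means the concentration at half of the fitted maximal effect; 0% = DMSO-treated cells and -100% = medium-only wells without cells; nearly all actives have a fitted effect of over 30% in size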
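HEK-293-SNCA-luc cells (1500/well) plated 24 h, then exposed 24 h to a dilution series; GF-AFC added 30 min at 37C, fluorescence 405/540 nm; normalised to medium-only and DMSO wells, Hill fit.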
SNCA expr inh: Primary qHTS assay for inhibitors of alpha-synuclein gene (SNCA) expression; HEK-293 SNCA-luciferase knock-in, luminescence, 24 h; Potency, µM (series often up to 57.2 µM), for the others: top-dose activity change, negative = inhibition, hits mostly inhibitors; 140,000 compounds, 0.17% hits;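 further: potency means the concentration at half of the fitted maximal effect; plate controls were DMSO cells for no effect and cell-free wells for full effect; nearly all actives have a fitted effect of over 45% in size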
Starred values were filed as active, the others as inactive; i = inactive; ? = inconclusive; · = not tested or not shown; [ ] = dose if it differs, or a comment. Unless noted, the call rests on the fitted dose curve; in most records, active means well fitted curve in the direction sought with a large enough effect; inconclusive means small, poorly fitted or top-dose-only effect, or another doubt; inactive means no such curve, though single readings can be large; an effect the other way counts as inactive or inconclusive.

SMILES	KDM5B inh	IP6K1 inh	SNCA viab count	SNCA expr inh
CN(C)c1ccc2nnc(-c3cc(C(=O)NCCc4ccccn4)ccn3)n2n1	35.5µM*	-10.4	9.6%[87.6 µM]	?
CC(C)c1noc(-c2cccn3c(CNC(=O)c4c(F)cccc4F)nnc23)n1	28.2µM*	10.3	6.0%	9.5%
CN(C(=O)c1cccc(Cl)c1)c1nc2ccccc2o1	i	·	·	·
Cn1cnc2cc(-c3cccc(C(F)(F)F)c3)cc(C(=O)NCc3cccnc3)c21	?	-6.9	-23.9%[87.6 µM]	13.2%[87.6 µM]
CN(C)C[C@@H]1CN(c2ncccn2)C[C@H]1NS(=O)(=O)c1cccs1	?	30.8	12.0%	18.6%
COc1ccc(-c2cc3c(cn2)CN(Cc2ccncc2)CCN3)cc1	35.5µM*	-18.4	9.3%[87.6 µM]	-13.7%[87.6 µM]
N#Cc1cnc(N2CC3CCC(C2)N3CC(F)(F)F)s1	i	-3.2	3.7%[87.6 µM]	7.8%[87.6 µM]
O=C(NCC(F)F)c1ccc2nnc(-c3cccc(OC(F)(F)F)c3)n2c1	·	7.5	-3.6%	-4.7%
O=C(Cc1ccc(F)cc1)N(CC1CCN(Cc2ccccc2F)CC1)CC1CCCO1 (configuration not stated)	i	0.3	-6.6%	6.9%
COc1nc2nc(CCc3ccccc3)n(C)c2cc1-c1cccc(CO)c1	35.5µM*	2.8	-22.4%[87.6 µM]	48.6%[87.6 µM]
Cc1ccc([S+](=O)([O-])c2nnn3c2nc(NCc2ccncc2)c2ccccc23)cc1	?	-2.5	5.7%	-13.2%
O=C(CN1C(=O)CNC1=O)N1C[C@H](CO)C[C@H](CN2CCOCC2)C1	i	-4.4	7.2%	25.1%
COc1cccc(-c2ccnc(-c3nnc(C)n3C3CCCCC3)c2)c1	i	13.5	-5.1%[87.6 µM]	20.1%[87.6 µM]
Cc1noc(-c2ccn3c(CNC(=O)Cc4cccc(F)c4)nnc3c2)n1	28.2µM*	39.4	13.6%	27.0%
Cc1cc(C)cc(C(=O)NCc2nnc3c(-c4nc(C(C)C)no4)cccn23)c1	22.4µM*	8.0	2.7%	10.0%
CC(C)c1noc(-c2cccn3c(CNC(=O)c4cccc(Cl)c4)nnc23)n1	22.4µM*	1.4	4.5%	-5.2%
O=C(O)C1CC2(CCN(C(=O)c3ccc4c(c3)OCCO4)CC2)CN1 (configuration not stated)	i	0.7	2.5%	?
Cc1ccc(-c2ccc3ncn(Cc4ccccn4)c(=O)c3n2)c(C)c1	31.6µM*	4.5	-6.1%[87.6 µM]	-3.5%[87.6 µM]
Cc1cccc(C)c1-c1nc(C(=O)NCc2ccsc2)n2ccccc12	31.6µM*	-0.7	5.8%	12.8%
Cc1cccc(C(=O)NCc2nnc3c(-c4nc(C(C)C)no4)cccn23)c1	28.2µM*	-0.6	-2.7%	-25.4%
Cc1noc(C)c1-c1cc2c(cc(C)n2CCN(C)C)c(-c2ccsc2)n1	31.6µM*	-11.9	-9.8%[87.6 µM]	-0.6%[87.6 µM]
O=C(NC1CCc2nn(CC3CC3)c(=O)n2CC1)c1ccc2cc[nH]c2c1 (configuration not stated)	i	-2.4	-13.8%	?
Cc1nnc2n1CCC(NC(=O)c1ccsc1)CC2 (configuration not stated)	i	-10.7	1.5%	10.4%
CC1CCN(C(=O)c2cc3c(s2)CCC(C(=O)NCCCN2CCOCC2)C3)CC1 (configuration not stated)	i	26.6	3.1%	-1.0%
COCCNC(=O)C1(C)CCc2cnc(NCc3ccccc3)nc21 (configuration not stated)	35.5µM*	-6.0	2.3%[87.6 µM]	?
SMILES	KDM5B inh	IP6K1 inh	SNCA viab count	SNCA expr inh
CCc1ncc(CN2CCCC23CCN(c2ccc(C(F)(F)F)cn2)CC3)cn1	?	-15.8	-17.7%	8.7%
O=c1c2nc(-c3ccc(Cl)cc3)ccc2ncn1Cc1ccccn1	35.5µM*	5.9	-22.1%[87.6 µM]	5.5%[87.6 µM]
CCCc1noc(-c2cccn3c(CNC(=O)c4ccco4)nnc23)n1	25.1µM*	-3.3	-13.4%	-5.4%
COc1ccc(-c2ccnc(N[C@H]3CO[C@H]4[C@@H]3OC[C@@H]4NC(=O)CC3(CC(=O)O)CCCC3)n2)cc1	28.2µM*	-14.8	1.4%	-4.1%
CO[C@@H]1CCOC[C@H]1NS(=O)(=O)c1cc(F)ccc1C	i	24.8	11.9%	29.7%
CCC(C(=O)NCc1nnc2ccc(-c3ccccc3)nn12)c1ccccc1 (configuration not stated)	22.4µM*	39.5	3.1%	-15.1%
COc1ccc(Nc2ccnc(N3CCCC(C(=O)NCc4cccc(F)c4)C3)n2)cc1 (configuration not stated)	·	-8.9	-12.2%[12.5 µM]	?
CC(C)C(=O)N1CCCCCCNC(=O)[C@@H]2C[C@@H](C(=O)N3CCN(c4ccccn4)CC3)C[C@@H]21	25.1µM*	1.7	-2.2%	-12.7%
CCC(CC)NC(=O)c1cccc(Cl)c1	i	·	·	·
Cc1noc(C)c1-c1cc2cc(C(C)C)oc2c(-c2ccc(CO)cc2)n1	28.2µM*	-8.4	-21.5%[87.6 µM]	6.2%[87.6 µM]
Fc1ccc(-c2noc([C@@H]3Cc4nc[nH]c4CN3Cc3ccccc3)n2)cc1Cl	35.5µM*	0.2	-6.7%[87.6 µM]	47.5%[87.6 µM]
C=CCNc1ccccc1C(=O)NC(C(=O)O)c1c(C)n[nH]c1C (configuration not stated)	28.2µM*	-4.8	3.3%	-23.5%
O=C(c1ccncc1)N1CC2CCC(C1)N2Cc1ccc(-c2cccs2)cc1	79.4µM*	-1.6	-17.9%	-14.4%
CN(C)C(=O)c1ccc2c(c1)NC(C)(CCCCc1ccccc1)CO2 (configuration not stated)	i	-9.3	10.1%[87.6 µM]	?
COc1ccc(-c2ccc3c(c2)C(=O)N2CC[C@H](NC(=O)C4CCCC4)[C@H]2C(=O)N3)cc1	?	-8.1	0.0%[87.6 µM]	21.7%[87.6 µM]
Clc1ccc(-c2cnc([C@@H]3COCCN3C3CCCCC3)[nH]2)s1	?	5.2	?	?
CCOc1ccc(C(=O)N2CC(COC)C3(CCNCC3)C2)cc1OCC (configuration not stated)	i	-2.9	-11.2%	6.1%
O=C(c1ccc(F)cc1)N1CCC(c2nn(-c3ccc(Cl)cc3)c(=O)[nH]2)CC1	i	8.8	5.4%	39.6%
CCCCCC(=O)Nc1nc2c(s1)C[C@@H]1[C@](C)(CO)[C@H](O)CC[C@@]1(C)[C@@H]2CC(=O)Nc1cccc(O)c1	?	-1.1	-14.9%	-12.9%
Cc1ccc(C2=NC3(CCN(C(=O)c4cccc5[nH]ccc45)CC3)ON2)cc1	31.6µM*	-2.6	-22.3%	36.3%
CCCOc1nccnc1NC1CCN(C(=O)c2ccccn2)CC1	28.2µM*	4.2	1.5%	5.7%
C=CCNC(=O)C(NC(=O)c1ccc(OC)cc1)C1CCN(C(=O)C2CC2)CC1 (configuration not stated)	i	29.0	2.7%	26.3%
O=C1N(Cc2ccccn2)C[C@H]2CN(Cc3ccc(C(F)(F)F)cc3)CCN12	i	-13.9	-4.6%[87.6 µM]	?
COc1cccc(S(=O)(=O)NCCc2noc(-c3cccnc3)n2)c1	i	12.5	-18.7%[12.5 µM]	-7.8%
O=C(CN1C(=O)COc2ccc(S(=O)(=O)N3CCCCCC3)cc21)Nc1cccc(Cl)c1	i	1.0	?	10µM*
Cc1oc(C(O)c2ccccc2F)nc1C(=O)Nc1ccccc1C(N)=O (configuration not stated)	35.5µM*	14.2	-15.7%[87.6 µM]	6.0%[87.6 µM]

Bioassay records: PubChem BioAssay, National Center for Advancing Translational Sciences (NCATS)
